According to PubChem BioAssay:
Activity calls are given as the source filed them. Unless noted, the rule behind the calls is not given here.

What was measured:
[1] = anti-His antibody binders, primary screen, artefact control for SMM control protein annotation, biochemical, small-molecule microarray, 635 nm fluorescence (AID 1128); details: anti-His Alexa647 antibody binding, higher = more signal;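 note: score merges feature fluorescence with signal-to-noise for each printed compound spot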
[2] = system: Human papillomavirus type 1a E7 protein (residues 1-88); experiment: HPV1a E7 small-molecule binders, primary screen, biochemical, small-molecule microarray, residues 1-88, 635 nm (AID 1129); details: small-molecule microarray binding, fluorescence 635 nm; higher = more signal
[3] = target: Focal adhesion kinase 1 (Homo sapiens) (UniProt Q05397); experiment: small-molecule microarray binders of FAK, primary screen, biochemical, 635/667 nm fluorescence, BSA, DTT (AID 1130); details: PTK2 binding, 635 nm fluorescence, higher = more signal;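 note: composite of spot emission at 667 nm and signal to noise over triplicate slides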
Chain of Focal adhesion kinase 1 (Homo sapiens) (Q05397 whole entry, looked up): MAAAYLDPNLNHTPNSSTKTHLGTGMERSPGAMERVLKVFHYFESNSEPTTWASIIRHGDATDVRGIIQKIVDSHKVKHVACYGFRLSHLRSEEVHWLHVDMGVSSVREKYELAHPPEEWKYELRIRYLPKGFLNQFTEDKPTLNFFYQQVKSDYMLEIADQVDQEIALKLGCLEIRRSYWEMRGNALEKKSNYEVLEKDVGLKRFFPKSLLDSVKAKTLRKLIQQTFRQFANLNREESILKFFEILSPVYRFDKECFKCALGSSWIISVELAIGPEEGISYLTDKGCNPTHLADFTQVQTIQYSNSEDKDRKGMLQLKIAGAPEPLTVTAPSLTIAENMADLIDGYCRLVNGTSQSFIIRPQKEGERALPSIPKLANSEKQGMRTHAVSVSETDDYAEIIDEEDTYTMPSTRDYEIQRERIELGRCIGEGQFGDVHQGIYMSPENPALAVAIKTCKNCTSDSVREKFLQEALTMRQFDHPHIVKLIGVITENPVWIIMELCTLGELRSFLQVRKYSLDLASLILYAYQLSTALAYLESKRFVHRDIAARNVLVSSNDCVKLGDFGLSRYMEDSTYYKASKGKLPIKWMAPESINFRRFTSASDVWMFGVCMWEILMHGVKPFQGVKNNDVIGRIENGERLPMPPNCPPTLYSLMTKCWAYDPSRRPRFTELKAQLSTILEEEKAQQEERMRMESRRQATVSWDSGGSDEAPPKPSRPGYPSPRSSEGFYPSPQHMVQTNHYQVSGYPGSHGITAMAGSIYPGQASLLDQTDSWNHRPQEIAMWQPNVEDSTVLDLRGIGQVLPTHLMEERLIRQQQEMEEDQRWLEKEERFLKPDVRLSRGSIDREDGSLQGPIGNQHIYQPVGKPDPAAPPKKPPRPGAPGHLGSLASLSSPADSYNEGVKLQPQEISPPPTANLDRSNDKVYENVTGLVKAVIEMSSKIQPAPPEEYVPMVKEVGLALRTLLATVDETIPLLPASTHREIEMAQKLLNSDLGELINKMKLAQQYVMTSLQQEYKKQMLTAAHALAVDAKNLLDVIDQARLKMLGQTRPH

[4] = system: Fibrinogen (Alexa647-labelled); experiment: fibrinogen binders on compound microarrays, profiling panel, artefact control for SMM control-protein annotation, biochemical, small-molecule microarray, 635/667 nm fluorescence (AID 1131); details: fibrinogen-A647 binding fluorescence, higher = more signal;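 note: z-score merges 667 nm fluorescence with per-spot signal-to-noise over triplicate slides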
[5] = target: Follistatin (Homo sapiens) (UniProt P19883); experiment: follistatin binders on small-molecule microarrays, primary screen, biochemical, small-molecule microarray, 635/667 nm fluorescence (AID 1132); details: FST binding, 635 nm fluorescence, higher = more signal
Chain of Follistatin (Homo sapiens) (P19883 whole entry, looked up): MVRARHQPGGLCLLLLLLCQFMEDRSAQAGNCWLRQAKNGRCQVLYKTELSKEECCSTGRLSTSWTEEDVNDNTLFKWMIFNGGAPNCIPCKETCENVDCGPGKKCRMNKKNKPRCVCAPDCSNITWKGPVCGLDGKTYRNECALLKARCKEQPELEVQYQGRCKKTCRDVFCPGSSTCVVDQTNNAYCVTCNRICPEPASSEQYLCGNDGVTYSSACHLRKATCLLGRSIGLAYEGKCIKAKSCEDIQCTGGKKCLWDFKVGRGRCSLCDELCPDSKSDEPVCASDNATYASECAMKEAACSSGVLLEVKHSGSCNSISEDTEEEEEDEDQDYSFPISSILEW

[6] = target: Fibroblast growth factor 2 (Homo sapiens) (UniProt P09038); experiment: FGF2 binders on small-molecule microarrays, primary screen, biochemical, small-molecule microarray, 635/667 nm fluorescence (AID 1133); details: small-molecule microarray binding, FGF2, fluorescence 635/667; higher = more signal
Chain of Fibroblast growth factor 2 (Homo sapiens) (P09038 whole entry, looked up): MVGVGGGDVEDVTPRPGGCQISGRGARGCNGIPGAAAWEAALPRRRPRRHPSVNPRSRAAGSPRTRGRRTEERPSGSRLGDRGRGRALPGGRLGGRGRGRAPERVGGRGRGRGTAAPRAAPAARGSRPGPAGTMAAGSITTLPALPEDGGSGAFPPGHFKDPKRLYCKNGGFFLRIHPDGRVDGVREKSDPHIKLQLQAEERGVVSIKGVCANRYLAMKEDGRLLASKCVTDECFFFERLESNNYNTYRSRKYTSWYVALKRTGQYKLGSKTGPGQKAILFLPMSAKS

[7] = mitochondrial membrane potential change in A549 cells, profiling panel, cell-based, JC-1 fluorescence, basal, 24 h, 100 nL (AID 1138); details: higher = more signal;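 note: A549 lung adenocarcinoma cells under basal conditions with no added stimulus; test concentration not given here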
Lefty1 = Lefty1 binders on small-molecule microarrays, primary screen, biochemical, small-molecule microarray, 635/667 nm fluorescence (AID 1139); details: small-molecule microarray binding, fluorescence 635/667; higher = more signal
[8] = system: wheat germ agglutinin (Triticum aestivum), Alexa647-labelled; experiment: wheat germ agglutinin binders on compound microarrays, profiling panel, artefact control for SMM control-protein annotation, biochemical, small-molecule microarray, 635/667 nm fluorescence (AID 1140); details: WGA-A647 binding, 635 nm fluorescence, higher = more signal;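 note: score merges 667 nm feature emission with signal to noise over triplicate slides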
[9] = target: Luciferin 4-monooxygenase (Photinus pyralis) (UniProt P08659); experiment: firefly luciferase enzyme inhibitors, primary screen, biochemical, luminescence, purified enzyme, 2006 set (AID 1141); details: SteadyGlo luminescence, 30 min, higher = more signal, called active from +8 up or from −8 down;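 note: cell-free assay with purified firefly luciferase at 100 ng per well in PBS; test concentration not given here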
Chain of Luciferin 4-monooxygenase (Photinus pyralis) (P08659 whole entry, looked up): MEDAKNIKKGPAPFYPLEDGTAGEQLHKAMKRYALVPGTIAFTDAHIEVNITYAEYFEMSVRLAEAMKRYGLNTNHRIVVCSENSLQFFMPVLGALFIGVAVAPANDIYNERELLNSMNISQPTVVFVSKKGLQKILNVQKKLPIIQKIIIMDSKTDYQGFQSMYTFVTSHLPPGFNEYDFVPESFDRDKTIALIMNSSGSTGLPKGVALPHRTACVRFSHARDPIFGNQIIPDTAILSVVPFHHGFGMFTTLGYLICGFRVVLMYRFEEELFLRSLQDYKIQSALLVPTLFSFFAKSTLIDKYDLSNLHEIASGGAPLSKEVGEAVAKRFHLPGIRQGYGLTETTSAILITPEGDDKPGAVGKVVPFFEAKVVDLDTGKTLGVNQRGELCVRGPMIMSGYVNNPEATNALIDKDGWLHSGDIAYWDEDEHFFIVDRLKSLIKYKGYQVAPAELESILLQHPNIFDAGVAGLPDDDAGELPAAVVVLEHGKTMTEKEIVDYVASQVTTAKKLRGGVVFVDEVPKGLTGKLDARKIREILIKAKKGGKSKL

[10] = system: Wnt5a (protein binding on small-molecule microarray); experiment: Wnt5a binders on small-molecule microarray, primary screen, biophysical, 635/667 nm fluorescence (AID 1142); details: 635 nm fluorescence, higher = more signal;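 note: fluorescence read at 667 nm with signal to noise per printed feature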
[11] = cell viability in Huh7 cells, primary screen, cytotoxicity control for HCV replication inhibitor project, CellTiter-Glo luminescence, basal, 48 h (AID 1143); details: Huh7 HCV replicon, higher = more signal, called active from +8 up or from −8 down;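 note: Huh7 hepatoma cells carrying a hepatitis C replication reporter with no stimulus; test concentration not given here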
[12] = P. aeruginosa biofilm formation inhibitors, primary screen, PAO1 strain, BacTiter-Glo luminescence, LB-PBS (AID 1144); details: 12 h, higher = more signal
[13] = CREB reporter modulators without forskolin, primary screen, cell-based, PC12, CRE-LacZ reporter, unstimulated (AID 1145); details: no forskolin, luminescence, 4.5 h, higher = more signal, called active from +8 up or from −8 down
[14] = CREB reporter modulators under forskolin, primary screen, cell-based, PC12, CRE-LacZ reporter, forskolin-stimulated (AID 1146); details: luminescence, 4.5 h, higher = more signal, called active from +8 up or from −8 down;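 note: PC12 cells with 6xCRE LacZ reporter stimulated by forskolin 10 µM; beta-galactosidase reporter signal reflecting CREB driven transcription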
[15] = target: Streptavidin (Streptomyces avidinii) (UniProt P22629); experiment: streptavidin binders on small-molecule microarray, primary screen, artefact control for SMM compound annotation, biophysical, 635/667 nm fluorescence (AID 1147); details: streptavidin binding, higher = more signal;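 note: signal reflects streptavidin binding to arrayed compounds as a control protein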
Chain of Streptavidin (Streptomyces avidinii) (P22629 whole entry, looked up): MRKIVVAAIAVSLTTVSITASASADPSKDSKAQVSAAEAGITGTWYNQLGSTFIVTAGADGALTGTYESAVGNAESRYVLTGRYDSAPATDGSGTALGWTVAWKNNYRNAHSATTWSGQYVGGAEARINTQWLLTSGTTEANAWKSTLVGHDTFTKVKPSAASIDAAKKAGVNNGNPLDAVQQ

[16] = small-molecule binders of probe aInhba, primary screen, biochemical, small-molecule microarray, 635/667 nm fluorescence (AID 1148); details: higher = more signal;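 note: score merges 667nm spot fluorescence with signal-to-noise for antibody binding to printed compounds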
Torsin-1A (Homo sapiens) [17] = target: Torsin-1A (Homo sapiens) (UniProt O14656); experiment: torsin A binders from cell lysate, primary screen, small-molecule microarray, wild-type, 635/667 nm (AID 1149); details: COS7 hTOR1A-WT lysate, 635 nm fluorescence, higher = more signal
Chain of Torsin-1A (Homo sapiens) (O14656 whole entry, looked up): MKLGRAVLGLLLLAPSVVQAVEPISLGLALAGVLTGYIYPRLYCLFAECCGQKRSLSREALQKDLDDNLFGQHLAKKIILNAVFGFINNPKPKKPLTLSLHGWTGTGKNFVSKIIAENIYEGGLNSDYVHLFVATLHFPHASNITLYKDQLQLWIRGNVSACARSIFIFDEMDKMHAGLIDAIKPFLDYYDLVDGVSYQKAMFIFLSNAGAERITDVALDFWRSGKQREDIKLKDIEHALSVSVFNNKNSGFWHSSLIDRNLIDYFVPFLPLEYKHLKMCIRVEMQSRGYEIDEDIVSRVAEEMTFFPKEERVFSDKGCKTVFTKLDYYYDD

Torsin-1A (Homo sapiens) [18] = target: Torsin-1A (Homo sapiens) (UniProt O14656); experiment: small-molecule binders of mutant TOR1A in lysate, primary screen, cell lysate, small-molecule microarray, COS7 lysate, 635/667 nm fluorescence (AID 1150); details: COS7 hTOR1A mutant lysate, 635 nm fluorescence, higher = more signal;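 note: score pools 667 nm emission and signal to noise measuring lysate protein binding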
[19] = system: Sonic hedgehog protein (Shh); experiment: small-molecule binders of Shh protein, primary screen, biochemical, small-molecule microarray, 635/667 nm fluorescence (AID 1151); details: small-molecule microarray binding, 635 nm fluorescence; higher = more signal;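 note: Shh protein binding to compounds spotted on small-molecule microarray slides; score combines spot fluorescence intensity with signal-to-noise across triplicate slides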

COc1ccc(C(O)C2C=CC3C(=O)N(C)C(=O)C3N2Nc2ccccc2)cc1 (stereo not given)
composite z-score [1]: 0.908 | composite z-score [2]: 1.24 | composite z-score [3]: 0.368 | composite z-score [4]: 0.925 | composite z-score [5]: 0.578 | composite z-score [6]: 0.0159 | z-score [7]: 0.436 | composite z-score (Lefty1): -0.341 | composite z-score [8]: 1.08 | z-score [9]: -1.17 (inactive) | composite z-score [10]: -0.0927 | z-score [11]: -2.05 (inactive) | z-score [12]: -0.371 (inactive) | z-score [13]: -0.143 (inactive) | z-score [14]: 0.459 (inactive) | composite z-score [15]: 1.41 | composite z-score [16]: 0.195 | composite z-score (Torsin-1A (Homo sapiens) [17]): 0.271 | composite z-score (Torsin-1A (Homo sapiens) [18]): 0.994 | composite z-score [19]: 0.011

C=CC[C@H](OC(=O)Nc1ccc(SC)cc1)c1ccc(O)c(F)c1
composite z-score [1]: 0.434 | composite z-score [2]: 0.294 | composite z-score [3]: -0.502 | composite z-score [4]: -0.0381 | composite z-score [5]: 0.137 | composite z-score [6]: 0.244 | z-score [7]: -1.34 | composite z-score (Lefty1): -0.173 | composite z-score [8]: 0.541 | z-score [9]: -1.83 (inactive) | composite z-score [10]: -0.171 | z-score [11]: -0.489 (inactive) | z-score [12]: -0.459 (inactive) | z-score [13]: 0.31 (inactive) | z-score [14]: 5.56 (inactive) | composite z-score [15]: -0.588 | composite z-score [16]: -0.285 | composite z-score (Torsin-1A (Homo sapiens) [17]): -0.135 | composite z-score (Torsin-1A (Homo sapiens) [18]): -0.151 | composite z-score [19]: 0.988

COC(=O)[C@@]1(Cc2ccc(OC)cc2)[C@@H]2[C@@H](CC(=O)[C@H]2CC(=O)C(=O)N(C)C)CN1C(=O)c1ccccc1
composite z-score [1]: 2.06 | composite z-score [2]: 1.24 | composite z-score [3]: 0.462 | composite z-score [4]: 1 | composite z-score [5]: 0.594 | composite z-score [6]: 0.153 | z-score [7]: 0.257 | composite z-score (Lefty1): -0.477 | composite z-score [8]: 1.34 | z-score [9]: -0.273 (inactive) | composite z-score [10]: 2.06 | z-score [11]: -3.89 (inactive) | z-score [12]: 0.327 (inactive) | z-score [13]: 0.39 (inactive) | z-score [14]: 0.247 (inactive) | composite z-score [15]: 1.79 | composite z-score [16]: 1.83 | composite z-score (Torsin-1A (Homo sapiens) [17]): -0.0909 | composite z-score (Torsin-1A (Homo sapiens) [18]): 0.452 | composite z-score [19]: 0.326

C=C(CCCC)/C(=C/C[C@@H](OC(C)=O)c1ccc(OCCO)cc1)c1cc(C(=O)OC)ccc1OC
composite z-score [1]: -0.435 | composite z-score [2]: 0.858 | composite z-score [3]: 0.304 | composite z-score [4]: -0.156 | composite z-score [5]: 0.335 | composite z-score [6]: -0.0009 | z-score [7]: 1.85 | composite z-score (Lefty1): 0.548 | composite z-score [8]: 0.94 | z-score [9]: -1.07 (inactive) | composite z-score [10]: -0.0169 | z-score [11]: -3.57 (inactive) | z-score [12]: 0.412 (inactive) | z-score [13]: 5.45 (inactive) | z-score [14]: 0.574 (inactive) | composite z-score [15]: 0.313 | composite z-score [16]: -0.176 | composite z-score (Torsin-1A (Homo sapiens) [17]): 0.929 | composite z-score (Torsin-1A (Homo sapiens) [18]): 0.687 | composite z-score [19]: 1.04

O=C1O[C@H](c2ccccc2)[C@H](c2ccccc2)N2[C@H]1[C@@H](C(=O)O)[C@]1(C(=O)Nc3ccc(C#CC4(O)CCCCCC4)cc31)[C@H]2c1ccccc1OCCO
composite z-score [1]: 1.16 | composite z-score [2]: 1.23 | composite z-score [3]: 0.854 | composite z-score [4]: 0.924 | composite z-score [5]: 0.729 | composite z-score [6]: 0.435 | z-score [7]: 0.833 | composite z-score (Lefty1): 0.664 | composite z-score [8]: 1.25 | z-score [9]: -3.82 (inactive) | composite z-score [10]: 0.455 | z-score [11]: -2.05 (inactive) | z-score [12]: 1.27 (inactive) | z-score [13]: 17.9 (active) | z-score [14]: 21.5 (active) | composite z-score [15]: 1.41 | composite z-score [16]: 0.397 | composite z-score (Torsin-1A (Homo sapiens) [17]): 0.541 | composite z-score (Torsin-1A (Homo sapiens) [18]): -0.462 | composite z-score [19]: 0.721

COCCOC(=O)N1C(=O)[C@@]2(c3cc(C#CCNC(N)=O)ccc31)[C@H](C(=O)Nc1nc3ccccc3s1)[C@H]1C(=O)O[C@H](c3ccccc3)[C@H](c3ccccc3)N1[C@@H]2c1ccc(O)cc1
composite z-score [1]: 0.216 | composite z-score [2]: 0.93 | composite z-score [3]: 0.164 | composite z-score [4]: 0.9 | composite z-score [5]: 1.31 | composite z-score [6]: 0.802 | z-score [7]: -2.44 | composite z-score (Lefty1): 0.392 | composite z-score [8]: 0.934 | z-score [9]: -0.518 (inactive) | composite z-score [10]: 0.0623 | z-score [11]: 0.284 (inactive) | z-score [12]: 0.326 (inactive) | z-score [13]: -0.168 (inactive) | z-score [14]: -0.227 (inactive) | composite z-score [15]: 0.753 | composite z-score [16]: 0.189 | composite z-score (Torsin-1A (Homo sapiens) [17]): -0.227 | composite z-score (Torsin-1A (Homo sapiens) [18]): -0.023 | composite z-score [19]: 0.527

CN1C(=O)C2C=CC(C(O)c3ccc([N+](=O)[O-])cc3)N(Nc3ccccc3)C2C1=O (stereo not given)
composite z-score [1]: 0.358 | composite z-score [2]: 1.23 | composite z-score [3]: 0.36 | composite z-score [4]: 0.999 | composite z-score [5]: 1.26 | composite z-score [6]: 0.531 | z-score [7]: -0.387 | composite z-score (Lefty1): 0.0022 | composite z-score [8]: 1.04 | z-score [9]: -0.53 (inactive) | composite z-score [10]: 0.288 | z-score [11]: 0.349 (inactive) | z-score [12]: -0.898 (inactive) | z-score [13]: 0.0535 (inactive) | z-score [14]: -0.323 (inactive) | composite z-score [15]: 1.65 | composite z-score [16]: 0.179 | composite z-score (Torsin-1A (Homo sapiens) [17]): 0.0754 | composite z-score (Torsin-1A (Homo sapiens) [18]): 0.317 | composite z-score [19]: -0.0538

O=C1OCC=C[C@H]2OC34C=CCN(Cn5nnc6ccccc65)C(=O)[C@H]3N(CCO)C(=O)[C@@H]4[C@@H]12 (stereo not given in full)
composite z-score [1]: 1.68 | composite z-score [2]: -0.696 | composite z-score [3]: -0.619 | composite z-score [4]: -1.41 | composite z-score [5]: -1.32 | composite z-score [6]: -1.46 | z-score [7]: -0.546 | composite z-score (Lefty1): -1.17 | composite z-score [8]: -0.944 | z-score [9]: 0.0848 (inactive) | composite z-score [10]: -0.26 | z-score [11]: 0.473 (inactive) | z-score [12]: 1.43 (inactive) | z-score [13]: 0.455 (inactive) | z-score [14]: 0.792 (inactive) | composite z-score [15]: -1.02 | composite z-score [16]: -0.208 | composite z-score (Torsin-1A (Homo sapiens) [17]): 1.09 | composite z-score (Torsin-1A (Homo sapiens) [18]): -1.8 | composite z-score [19]: -0.793

C=C[C@@H](CO)NS(=O)(=O)c1ccc(Br)cc1
composite z-score [1]: -0.371 | composite z-score [2]: -0.371 | composite z-score [3]: 0.169 | composite z-score [4]: -0.387 | composite z-score [5]: 0.0216 | composite z-score [6]: -0.446 | z-score [7]: -0.297 | composite z-score (Lefty1): -0.809 | composite z-score [8]: -0.448 | z-score [9]: -1.23 (inactive) | composite z-score [10]: 0.236 | z-score [11]: -2.14 (inactive) | z-score [12]: -1.74 (inactive) | z-score [13]: 1.54 (inactive) | z-score [14]: -0.52 (inactive) | composite z-score [15]: -0.232 | composite z-score [16]: -0.154 | composite z-score (Torsin-1A (Homo sapiens) [17]): -0.0176 | composite z-score (Torsin-1A (Homo sapiens) [18]): -0.354 | composite z-score [19]: -0.317
